Counter-ions that a name gives are not always drawn.
Tests used:
Settings in all cases: treatment time: 24 h
A549-ACTB-RAB5A [1] = experiment: lowest phenotypically active concentration; higher = less potent
Method in brief: (§1)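 The reporter lines, fifteen in total and built by gene editing in A549, HepG2 and WPMY1 cells, used BFP for segmentation alongside GFP and RFP/FusionRed markers. Each was treated at 0.3, 1, 3 or 9 µM for 24 h in four wells and then imaged live, with live-cell features normalised to solvent control wells. Deviation meant ≥3 of 4 wells beyond the 95th percentile of control Euclidean distances; reproducibility meant a median replicate Pearson correlation above the 95th percentile of non-replicates. Only conditions meeting both were scored as phenotypically active.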

A549-GM130-SQSTM1 [2] = experiment: as above
Method in brief: as §1

A549-TUBA1B-RELA [3] = experiment: as above
Method in brief: as §1

HepG2-ACTB-RAB5A [4] = experiment: as above
Method in brief: as §1

HepG2-TP53BP1-CLTA [5] = experiment: as above
Method in brief: as §1

A549-ACTB-RAB5A [6] = experiment: phenotypically active (imaging signature differs from DMSO and reproducible) at any of 0.3-9 uM (binary (1 = active, 0 = inactive)); higher = active
Method in brief: as §1

A549-CANX-COX4 = experiment: as above
Method in brief: as §1

A549-GM130-SQSTM1 [7] = experiment: as above
Method in brief: as §1

A549-TP53BP1-CLTA = experiment: as above
Method in brief: as §1

A549-TUBA1B-RELA [8] = experiment: as above
Method in brief: as §1

HepG2-ACTB-RAB5A [9] = experiment: as above
Method in brief: as §1

HepG2-CANX-COX4 = experiment: as above
Method in brief: as §1

HepG2-GM130-SQSTM1 = experiment: as above
Method in brief: as §1

HepG2-TP53BP1-CLTA [10] = experiment: as above
Method in brief: as §1

HepG2-TUBA1B-RELA = experiment: as above
Method in brief: as §1

WPMY1-ACTB-RAB5A = experiment: as above
Method in brief: as §1

WPMY1-CANX-COX4 = experiment: as above
Method in brief: as §1

WPMY1-GM130-SQSTM1 = experiment: as above
Method in brief: as §1

WPMY1-TP53BP1-CLTA = experiment: as above
Method in brief: as §1

WPMY1-TUBA1B-RELA = experiment: as above
Method in brief: as §1

Row | Compound | lowest phenotypically active concentration (A549-ACTB-RAB5A [1]) [µM] | lowest phenotypically active concentration (A549-GM130-SQSTM1 [2]) [µM] | lowest phenotypically active concentration (A549-TUBA1B-RELA [3]) [µM] | lowest phenotypically active concentration (HepG2-ACTB-RAB5A [4]) [µM] | lowest phenotypically active concentration (HepG2-TP53BP1-CLTA [5]) [µM] | phenotypically active (A549-ACTB-RAB5A [6]) | phenotypically active (A549-CANX-COX4) | phenotypically active (A549-GM130-SQSTM1 [7]) | phenotypically active (A549-TP53BP1-CLTA) | phenotypically active (A549-TUBA1B-RELA [8]) | phenotypically active (HepG2-ACTB-RAB5A [9]) | phenotypically active (HepG2-CANX-COX4) | phenotypically active (HepG2-GM130-SQSTM1) | phenotypically active (HepG2-TP53BP1-CLTA [10]) | phenotypically active (HepG2-TUBA1B-RELA) | phenotypically active (WPMY1-ACTB-RAB5A) | phenotypically active (WPMY1-CANX-COX4) | phenotypically active (WPMY1-GM130-SQSTM1) | phenotypically active (WPMY1-TP53BP1-CLTA) | phenotypically active (WPMY1-TUBA1B-RELA)
1 | Nc1ccc(-c2cccc3c(=O)cc(N4CCOCC4)oc23)cc1 | 3 | 9 | 9 | 3 | 9 | 1 (active) | 1 (active) | 1 (active) | 1 (active) | 1 (active) | 1 (active) | 1 (active) | 1 (active) | 1 (active) | 1 (active) | 1 (active) | 1 (active) | 1 (active) | 1 (active) | 1 (active)
2 | CC(C)(C)c1cc(NC(=O)Nc2ccc(-c3cn4c(n3)sc3cc(OCCN5CCOCC5)ccc34)cc2)no1 [quizartinib] | 3 | 1 | 3 | 9 | – | 1 (active) | 1 (active) | 1 (active) | 1 (active) | 1 (active) | 1 (active) | 0 (inactive) | 1 (active) | 0 (inactive) | 1 (active) | 1 (active) | 1 (active) | 1 (active) | 1 (active) | 1 (active)
3 | Nc1ncnc(Nc2ccc(OCc3ccccc3)c(Cl)c2)c1/C=N/OCCN1CCOCC1 | 3 | 3 | 1 | 9 | 9 | 1 (active) | 1 (active) | 1 (active) | 1 (active) | 1 (active) | 1 (active) | 0 (inactive) | 1 (active) | 1 (active) | 1 (active) | 0 (inactive) | 0 (inactive) | 0 (inactive) | 0 (inactive) | 0 (inactive)
4 | CCCCOc1c(C(=O)c2c(F)cc(C)cc2F)cnc2[nH]ncc12 | ≤ 0.3 | 1 | ≤ 0.3 | 3 | 3 | 1 (active) | 1 (active) | 1 (active) | 0 (inactive) | 1 (active) | 1 (active) | 0 (inactive) | 1 (active) | 1 (active) | 1 (active) | 1 (active) | 1 (active) | 0 (inactive) | 0 (inactive) | 1 (active)
5 | CCCCc1oc2ccc(NS(C)(=O)=O)cc2c1C(=O)c1ccc(OCCCN(CCCC)CCCC)cc1 [dronedarone] | 3 | 3 | 3 | 9 | 9 | 1 (active) | 1 (active) | 1 (active) | 0 (inactive) | 1 (active) | 1 (active) | 0 (inactive) | 1 (active) | 1 (active) | 1 (active) | 1 (active) | 1 (active) | 0 (inactive) | 1 (active) | 1 (active)
6 | C[C@@H]1C[C@H]2[C@@H]3CCC4=CC(=O)C=C[C@]4(C)[C@@]3(Cl)[C@@H](O)C[C@]2(C)[C@@]1(OC(=O)c1ccco1)C(=O)CCl [mometasone furoate] | ≤ 0.3 | ≤ 0.3 | ≤ 0.3 | – | – | 1 (active) | 1 (active) | 1 (active) | 1 (active) | 1 (active) | 0 (inactive) | 0 (inactive) | 0 (inactive) | 0 (inactive) | 0 (inactive) | 0 (inactive) | 0 (inactive) | 1 (active) | 0 (inactive) | 0 (inactive)
7 | COc1ccc(-c2cc(=O)c3c(O)cc(O)cc3o2)cc1O [Diosmetin] | 9 | 9 | 9 | – | – | 1 (active) | 1 (active) | 1 (active) | 0 (inactive) | 1 (active) | 0 (inactive) | 0 (inactive) | 0 (inactive) | 0 (inactive) | 1 (active) | 0 (inactive) | 1 (active) | 0 (inactive) | 1 (active) | 1 (active)
8 | CCn1c(=O)n([C@H]2CCCN(c3nccc(-c4cc5ccccc5o4)n3)C2)c2ccccc21 | 3 | 3 | 9 | – | – | 1 (active) | 1 (active) | 1 (active) | 1 (active) | 1 (active) | 0 (inactive) | 0 (inactive) | 0 (inactive) | 0 (inactive) | 0 (inactive) | 0 (inactive) | 1 (active) | 0 (inactive) | 0 (inactive) | 0 (inactive)
9 | O=c1c(-c2ccc(O)cc2)coc2cc(O[C@@H]3O[C@H](CO)[C@@H](O)[C@H](O)[C@H]3O)cc(O)c12 [Genistin] | 9 | – | 9 | – | – | 1 (active) | 1 (active) | 0 (inactive) | 1 (active) | 1 (active) | 0 (inactive) | 0 (inactive) | 0 (inactive) | 0 (inactive) | 0 (inactive) | 1 (active) | 1 (active) | 0 (inactive) | 1 (active) | 0 (inactive)
10 | COc1c(Cl)cc2c([nH]c3cnccc32)c1NC(=O)c1cccnc1C [ML 120B dihydrochloride] | 9 | 3 | 9 | 9 | 9 | 1 (active) | 1 (active) | 1 (active) | 0 (inactive) | 1 (active) | 1 (active) | 1 (active) | 0 (inactive) | 1 (active) | 0 (inactive) | 0 (inactive) | 0 (inactive) | 0 (inactive) | 0 (inactive) | 0 (inactive)
11 | CN(C)c1ccc(/C=C2\C(=O)Nc3ccccc32)cc1 | 9 | 3 | 9 | – | 9 | 1 (active) | 1 (active) | 1 (active) | 1 (active) | 1 (active) | 0 (inactive) | 0 (inactive) | 1 (active) | 1 (active) | 1 (active) | 1 (active) | 1 (active) | 1 (active) | 1 (active) | 0 (inactive)
12 | Cc1cc2c(F)c(Oc3ncnn4cc(OC[C@@H](C)OC(=O)[C@H](C)N)c(C)c34)ccc2[nH]1 [brivanib-alaninate] | 9 | 9 | – | 9 | 3 | 1 (active) | 1 (active) | 1 (active) | 1 (active) | 0 (inactive) | 1 (active) | 1 (active) | 1 (active) | 1 (active) | 1 (active) | 1 (active) | 1 (active) | 1 (active) | 1 (active) | 1 (active)
13 | C/C(=N/NC(=N)N)c1ccc(NC(=O)Nc2ccc(/C(C)=N/NC(=N)N)cc2)cc1 | 3 | 9 | 3 | 3 | 9 | 1 (active) | 1 (active) | 1 (active) | 0 (inactive) | 1 (active) | 1 (active) | 1 (active) | 1 (active) | 1 (active) | 1 (active) | 1 (active) | 1 (active) | 1 (active) | 0 (inactive) | 0 (inactive)
14 | CC/C(=C(/c1ccccc1)c1ccc(OCCN(C)C)cc1)c1ccccc1 [tamoxifen] | 3 | 3 | 3 | 9 | 9 | 1 (active) | 1 (active) | 1 (active) | 0 (inactive) | 1 (active) | 1 (active) | 0 (inactive) | 1 (active) | 1 (active) | 1 (active) | 1 (active) | 1 (active) | 1 (active) | 1 (active) | 1 (active)
15 | O=c1cc(-c2ccccc2)oc2c(O)c(O)ccc12 [7,8-Dihydroxyflavone] | 9 | – | 9 | 9 | – | 1 (active) | 1 (active) | 0 (inactive) | 0 (inactive) | 1 (active) | 1 (active) | 1 (active) | 1 (active) | 0 (inactive) | 0 (inactive) | 1 (active) | 1 (active) | 1 (active) | 0 (inactive) | 1 (active)
16 | CC(C)c1cnn2c(NCc3ccccc3)cc(NCCCCCCN)nc12 [BS 181 dihydrochloride] | 9 | – | 9 | – | – | 1 (active) | 1 (active) | 0 (inactive) | 1 (active) | 1 (active) | 0 (inactive) | 0 (inactive) | 0 (inactive) | 0 (inactive) | 0 (inactive) | 0 (inactive) | 1 (active) | 0 (inactive) | 1 (active) | 1 (active)
17 | O=C1/C(=C\c2ccncc2)CCC/C1=C\c1ccncc1 | 3 | 3 | – | 9 | 3 | 1 (active) | 1 (active) | 1 (active) | 0 (inactive) | 0 (inactive) | 1 (active) | 1 (active) | 1 (active) | 1 (active) | 1 (active) | 1 (active) | 1 (active) | 1 (active) | 1 (active) | 1 (active)
18 | COc1cc2ncnc(Nc3cccc(Br)c3)c2cc1OC | 3 | 9 | 3 | – | 9 | 1 (active) | 1 (active) | 1 (active) | 1 (active) | 1 (active) | 0 (inactive) | 0 (inactive) | 1 (active) | 1 (active) | 1 (active) | 0 (inactive) | 1 (active) | 1 (active) | 1 (active) | 0 (inactive)
19 | CC(C)(C)c1cc(C(=O)/C=C/c2ccc(C(=O)O)cc2)cc(C(C)(C)C)c1 | ≤ 0.3 | 1 | 1 | ≤ 0.3 | 9 | 1 (active) | 1 (active) | 1 (active) | 0 (inactive) | 1 (active) | 1 (active) | 1 (active) | 1 (active) | 1 (active) | 0 (inactive) | 1 (active) | 1 (active) | 1 (active) | 1 (active) | 1 (active)
20 | CCc1cncnc1N1CCN(Cc2nc3cc(C(F)(F)F)ccc3[nH]2)CC1 | 3 | 9 | – | 9 | 9 | 1 (active) | 1 (active) | 1 (active) | 0 (inactive) | 0 (inactive) | 1 (active) | 1 (active) | 1 (active) | 1 (active) | 1 (active) | 0 (inactive) | 0 (inactive) | 0 (inactive) | 0 (inactive) | 1 (active)
21 | OCc1cc(C(O)CNCCCCCCOCCCCc2ccccc2)ccc1O (configuration not stated) [salmeterol] | 9 | 9 | 9 | 9 | 9 | 1 (active) | 1 (active) | 1 (active) | 0 (inactive) | 1 (active) | 1 (active) | 0 (inactive) | 1 (active) | 1 (active) | 1 (active) | 1 (active) | 1 (active) | 1 (active) | 1 (active) | 1 (active)
22 | C=C1C(=O)O[C@@H]2[C@H]3O[C@]3(C)CCC=C(C)CC[C@@H]12 [Parthenolide] | 9 | 9 | 9 | 9 | – | 1 (active) | 1 (active) | 1 (active) | 0 (inactive) | 1 (active) | 1 (active) | 1 (active) | 1 (active) | 0 (inactive) | 0 (inactive) | 1 (active) | 1 (active) | 1 (active) | 0 (inactive) | 1 (active)
23 | Cc1cc(F)c(Nc2ncnc3cc(OCc4ccccc4)ccc23)cc1O | 9 | 9 | 9 | – | – | 1 (active) | 1 (active) | 1 (active) | 0 (inactive) | 1 (active) | 0 (inactive) | 0 (inactive) | 0 (inactive) | 0 (inactive) | 0 (inactive) | 0 (inactive) | 1 (active) | 0 (inactive) | 0 (inactive) | 1 (active)
